# Experimental data from PubChem BioAssay (Tox21).
# Values without a mark were called inactive. Active and inactive are the calls of the source. Calls follow the shape of the dose curve; as a rule, active = well fitted curve in the direction sought with a large enough effect in the repeat runs; inconclusive = weak or mixed curves; inactive = flat fitted curve, though single readings scatter.
# Test: qHTS assay to test for compound auto fluorescence at 535 nm (green) in HepG2 cells (AID 720675)
# Details: green autofluorescence 485/535 nm, 1 h; series mostly up to 91.3 µM; fluorescence, % of fluorescein control: at the top concentration
# Excerpt: National Center for Advancing Translational Sciences [NCATS]
# NIH Chemical Genomics Center [NCGC]
# U.S. Environmental Protection Agency [EPA]
# National Institutes of Environmental Health Sciences [NIEHS]
# National Toxicology Program [NTP]
# U.S. Food and Drug Administration [FDA]
# Compound auto fluorescence often interferes with screening of the compound library against various biological targets and signaling pathways. Some of these compounds may have fluorophoric properties. Such properties may interfere with the assay outputs resulting in false positives and/or negatives. To decrease such complications and ensure the compound activities are relevant in terms of biological response, the Tox21 10K compound library was screened for auto fluorescence.
# From the fluorophores used as reporter signals in our screening assays, the auto fluorescence equivalencies of compounds against three fluorophores have been evaluated: Triamterene, Fluorescein and Rose Bengal sodium for blue, green and red fluorescence, respectively. The fluorescence intensities were measured using Excitation/Emission wavelengths at 405/460nm, 485/535nm and 540/590nm for blue, green and red labels, respectively. This assay includes the green fluorescence data.
# Tox21 Assay Protocol Summary:
# 2,000 HepG2 cells in 5 uL of culture medium (MEM containing 10% FBS) per well were dispensed into black wall/clear bottom 1536-well plates using a Multidrop Combi Dispenser (ThermoFisher Scientific, Waltham, MA). The assay plates were incubated overnight at 37 C to allow cell attachment to the well bottom, followed by the transfer of 23 nL compound or DMSO vehicle by a pintool work station (Kalypsys , San Diego, CA). After the assay plates were incubated for 1 hr at 37 C and 5% CO2, fluorescence intensities in the assay plates were measured by an Envision (PerkinElmer, Shelton, CT) plate reader using three labels for measuring blue, green and red fluorescence at […] 460, 535 and 590 nm respectively.
# % is scaled to controls: 0 for no effect and ±100 for the full control effect.
SMILES,"fluorescence, % of fluorescein control",outcome
C=C(C)C(=O)OCCOc1ccccc1,0.0605%,
Oc1ccc(O)c2c(O)cccc12,-0.223%,
CC1(C)[C@H]2CC[C@]1(C)[C@H](O)C2,,inactive
CCOC(=O)CC(=O)c1cc(F)c(Cl)nc1Cl,-0.0344% [at 95.7 µM],
OCCC1CCCCN1 (stereo not given),0.0187%,
O=C(O)C(c1ccc(Cl)cc1)c1ccc(Cl)cc1,0.0113%,
C=C(C)C(=O)OC(C)C,-0.0035%,
CCOc1cc(OCC)c(C(=O)CCC(=O)O)cc1OCC,0.0209% [at 46 µM],
CCCCOC(=O)c1ccccc1C(=O)OCC(CC)CCCC (stereo not given),0.127%,
CC[C@H](C)[C@@H](C(=O)O)n1sc2ccccc2c1=O,0.0455%,
O=S1(=O)c2cccc3cccc(c23)N1CCCN1CCN(c2ccc(F)cc2)CC1,0.0167% [at 46 µM],
Cc1cc(CC(=O)O)c(C)n1-c1ccc(Cl)cc1,0.416% [at 46 µM],
COCCOCCOCCOCCOC,-0.046%,
Cn1sccc1=O,-0.0584%,
CCN(CC)CCNC(C(=O)OCCC(C)C)c1ccccc1 (stereo not given),0.0245% [at 46 µM],
CC1(C)CCC(C)(C)c2cc(NC(=O)c3ccc(C(=O)O)cc3)ccc21,-0.0029% [at 46 µM],
C1CCC2OC2C1 (stereo not given),0.0223% [at 95.7 µM],
CC(C)c1ccccc1C(C)C,0.143%,
CCOc1ccc2[nH]cc(C(=O)NCc3ccccc3)c(=O)c2n1,-0.0398%,
CC(=O)SCc1ccco1,0.21%,

SMILES,"fluorescence, % of fluorescein control",outcome
CCCCCCCCCC(=O)OCC,-0.0297%,
C=C(C)C(=O)OCCN(C)C,-0.107%,
C=CCCCCCC,-0.0119%,
C=CC(=O)OCC(C)OCC(C)OCC(C)OC(=O)C=C (stereo not given),0.0931%,
N#CCc1cccc(C(F)(F)F)c1,-0.146%,
CCCCCCOC(=O)CCC,-0.0023%,
O=C(O)Cc1cc(I)c(Oc2ccc(O)c(I)c2)c(I)c1,,inactive
O=C(c1ccc(O)cc1)c1ccc(O)cc1,0.0323%,
CN(c1nccc(=O)[nH]1)C1CCN(c2nc3ccccc3n2Cc2ccc(F)cc2)CC1,0.0914% [at 46 µM],
O=C=NC1CCC(CC2CCC(N=C=O)CC2)CC1 (stereo not given),-0.0257%,
CCCCCCCCCCCCCCCC(=O)OC/C=C(C)/C=C/C=C(C)/C=C/C1=C(C)CCCC1(C)C,,inactive
CCOc1ccc(NC(=O)CC(C)=O)cc1,-0.0511%,
CC(C)=CCCC(C)CC=O (stereo not given),0.0464%,
CC(=O)[C@@]1(O)CC[C@H]2[C@@H]3C[C@H](C)C4=CC(=O)CC[C@]4(C)[C@H]3CC[C@@]21C,0.16% [at 46 µM],
CCCCCCCCCCCCCCC1CO1 (stereo not given),-0.0014%,
Cc1cc(O)ccc1N,1.87%,
CC(CN)CCCN (stereo not given),0.117%,
CC(C(=O)O)c1ccc(C(=O)c2ccccc2)s1 (stereo not given),-0.0168% [at 18.6 µM],
O=C(c1ccccc1)c1ccc2n1CCC2C(=O)O (stereo not given),,inactive
CN(C)CCCOc1nn(Cc2ccccc2)c2ccccc12,-0.0147% [at 18.6 µM],
